CASP6 VEID inh: caspase-6 (human) enzyme inhibition; purified caspase-6, Z-VEID-R110 cleavage fluorescence; inhibition, % at 12.5 µM; actives 0.53% (n = 350,000);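 active = mean inhibition across replicates at least about 35%, with every replicate also reaching that limit, limit read from the data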;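 also: 0% = median of neutral control wells and 100% = no fluorescence left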
Target sequence (P55212 24-179 limits assumed): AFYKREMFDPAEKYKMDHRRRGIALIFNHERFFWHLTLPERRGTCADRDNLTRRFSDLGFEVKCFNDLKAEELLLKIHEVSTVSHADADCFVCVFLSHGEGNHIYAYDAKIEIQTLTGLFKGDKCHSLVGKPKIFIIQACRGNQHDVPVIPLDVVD
Target sequence (P55212 194-293 limits assumed): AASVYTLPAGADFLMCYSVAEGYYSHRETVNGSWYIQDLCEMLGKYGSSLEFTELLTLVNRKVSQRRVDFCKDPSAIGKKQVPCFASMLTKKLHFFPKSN
N-glyco inh: blocks N-linked glycosylation in D54 reporter cells. D54 ERlucT glycosylation luciferase reporter, 24 h; percent of 100 nM tunicamycin response. actives 0.23% (n = 360,000). reporter increase, % at 12.5 µM;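 active = mean luciferase reporter signal, scaled so untreated is 0 and the glycosylation-blocking control 100, at or above a set limit in every replicate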;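 also: luciferase carries N-glycosylation sites so blocking glycosylation raises the light; 0% = median of neutral control wells and 100% = median of 100 nM tunicamycin wells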
Mot1-301 SUMO: inhibitors of SUMOylation pathway: yeast Mot1-301 growth rescue. S. cerevisiae Mot1-301 growth rescue, ATP luminescence, 38.5C; percent above DMSO median, 100 means doubled. growth rescue, % at 18.8 µM. actives 1% (n = 320,000). AID 2716;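 active = every valid replicate shows activation above 250% relative to neutral control wells; inactive = the rest, any valid replicate at or below 250%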;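 also: OY570 slx delta 5 strain wells were the positive control but not used for scaling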
ALR H2O2 inh: inhibitors of human sulfhydryl oxidase ALR; P55789; purified ALR, DTT oxidation, H2O2 HRP-luminol luminescence; inhibition, % (no concentration beside the values); actives 3.8% (n = 290,000);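 active = mean replicate inhibition above about 79%, with every replicate also reaching it, limit read from the data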
Target sequence (P55789 whole entry, looked up): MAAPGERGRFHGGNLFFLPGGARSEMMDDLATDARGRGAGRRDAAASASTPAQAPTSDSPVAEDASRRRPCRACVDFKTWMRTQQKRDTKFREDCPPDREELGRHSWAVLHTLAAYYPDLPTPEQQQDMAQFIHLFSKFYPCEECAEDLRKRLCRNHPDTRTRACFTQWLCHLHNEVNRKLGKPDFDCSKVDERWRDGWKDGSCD
CDK5 inh: inhibitors of human CDK5/p35 kinase; Recombinant CDK5/p35, ADP-Glo luminescence, 60 min; inhibition, % at 10 µM; actives 0.01% (n = 330,000); AID 488839;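 active = highest replicate inhibition of at least 50% and at least 75% of replicates reaching 50%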;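 also: plate controls were DMSO neutral control for no effect and GW8510 at 10 µM for full effect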
NSD2 HMT inh: NSD2 (human) methyltransferase inhibition; NSD2 peptide methylation, AlphaScreen, 120 min; inhibition, % at 12.5 µM; actives 0.54% (n = 310,000); AID 743445; O96028; in the data active = inhibition above about 50%
* hit, by the source's call; . = not tested or not shown. A selection: hits, their analogues and other compounds. The true share with any hit is near 3.9%.

SMILES | CASP6 VEID inh | N-glyco inh | Mot1-301 SUMO | ALR H2O2 inh | CDK5 inh | NSD2 HMT inh
COc1ccc(S(=O)(=O)Nc2ccc3c(c2)C(=O)N([C@@H](C)CO)C[C@@H](C)[C@H](CN(C)Cc2ccc(C(F)(F)F)cc2)O3)cc1 | 2.3 | . | . | . | . | .
O=S(=O)([N-]c1nc2ccccc2nc1-n1cc[n+](Cc2ccccc2)c1)c1ccc(Cl)cc1 | -2.3 | 46.5* | 5.8 | -5.1 | -0.1 | -2.9
COc1cc(/C=N/N2CCN(Cc3ccc(C)cc3)CC2)cc(OC)c1O | 2.4 | 0.0 | -11.6 | 99.1* | -0.2 | 5.6
CC(C)NC(=O)N(C)C[C@H]1Oc2ccc(NC(=O)Nc3ccccc3)cc2C(=O)N([C@@H](C)CO)C[C@H]1C | 3.2 | . | . | . | . | .
CS(=O)(=O)c1cccc(C(=O)Nc2cccc(-c3nc4ccccc4[nH]3)c2)c1 | 3.1 | 3.3 | 404.1 | 99.5* | 3.9 | 0.5
Oc1c(Cl)cc(Cl)cc1/C=N/c1nccs1 | . | 1.4 | 107.2 | 17.6 | 0.3 | 5.0
O=C(N/N=C/c1ccc(O)c(O)c1)c1cccc(S(=O)(=O)N2CCCCC2)c1 | . | -3.2 | 4.2 | 99.0* | 1.6 | 11.5
O=C(CSc1ccccc1)N1CCc2ccccc21 | . | -2.0 | 42.4 | -11.0 | 1.5 | -4.5
COc1ccc(NC(=O)COC(=O)c2ccc3ccccc3n2)cc1OC | -0.9 | 2.1 | 5.3 | -2.7 | 1.5 | -0.1
CC1CCCCC1NC(=O)COC(=O)c1ccc([N+](=O)[O-])o1 (centres undefined) | 48.1* | 0.9 | . | . | -1.7 | .
CC(C)CN1CCC(CN2CCNC(=O)C2=O)CC1 | 35.9* | 1.1 | . | . | 0.0 | .
Cc1cc(Cc2cc(C)c(N)cc2C)c(C)cc1N | -5.7 | 0.5 | 34.8 | 97.0* | 0.1 | 0.0
COCCNC(=O)C[C@H]1CC[C@@H]2[C@@H](COc3ccc(NC(=O)Nc4cccc(F)c4)cc3C(=O)N2C)O1 | 1.5 | . | . | . | . | .
N/C(=N\OC(=O)Cc1cccs1)c1cccc([N+](=O)[O-])c1 | . | -0.9 | 45.8 | . | -2.7 | .
Clc1nc(-c2cccnc2)nc2scc(-c3ccccc3)c12 | -1.1 | -3.6 | 5.3 | 96.7* | 0.5 | -1.4
CCCCC(=O)NNC(=S)NC(=O)c1ccc(C)cc1 | -0.6 | -1.1 | 21.5 | 98.5* | 1.3 | -10.8
COCCOC(=O)/C(=C/c1ccc(OC(=O)c2ccccc2)cc1)C(C)=O | . | 2.0 | 170.4 | 95.1* | 0.5 | 0.2
CCOC(=O)N1CCN(C(=O)c2cccc(-n3c(=S)[nH]c4cc(Cl)ccc4c3=O)c2)CC1 | . | 1.0 | -27.6 | 79.2* | -0.6 | -2.0
Cc1ccc(OCC(=O)NNc2c3ccccc3nc3ccccc23)cc1 | -1.7 | 3.1 | -0.1 | 95.6* | 1.4 | 1.4
CC(C)C(c1nnnn1C1CCCC1)N1c2ccccc2CC1C (centres undefined) | . | -1.9 | -24.1 | 98.6* | 2.6 | 4.5
C[C@H](CO)N1C[C@H](C)[C@@H](CN(C)C(=O)C2CCCCC2)Oc2ncc(C#Cc3cccc(F)c3)cc2C1=O | 1.9 | . | . | . | . | .
CCOc1ccc(-c2nc(-c3cccs3)c(CC(=O)O)s2)cc1OC | 0.5 | 1.7 | -3.6 | 88.7* | 0.5 | -3.9
CC1(C)C(=O)OC(c2cc(Br)ccc2O)C(C)(C)C1=O (centres undefined) | . | -5.4 | 2.7 | 97.9* | -0.9 | -2.4
CCN1c2ccccc2NC2N=C(OC)C(c3ccccc3)C21 (centres undefined) | . | -8.4 | -10.3 | 98.6* | 1.0 | 13.0
Cc1cc(C)cc(NC(=O)CSc2nc3[nH]c(=O)cc(O)c3s2)c1 | 5.7 | 1.4 | -5.7 | 98.4* | 0.7 | 3.6
SMILES | CASP6 VEID inh | N-glyco inh | Mot1-301 SUMO | ALR H2O2 inh | CDK5 inh | NSD2 HMT inh
CCCNC(=O)Nc1ccc2c(c1)C(=O)N(C)C[C@H](OC)[C@@H](C)CN(C(=O)C1CCC1)[C@H](C)CO2 | 1.8 | . | . | . | . | .
CCN(Cc1ccccc1)c1ccc(/C=N/NC(=O)c2cccc(S(=O)(=O)N3CCOCC3)c2)cc1 | . | -6.5 | 249.8 | -0.2 | -1.0 | -2.0
C[C@@H]1CN([C@H](C)CO)C(=O)c2cc(NC(=O)Nc3ccccc3)ccc2O[C@@H](C)CCCCO[C@@H]1CN(C)S(=O)(=O)c1cccs1 | 0.4 | . | . | . | . | .
O=C(CN1CCN(c2ccccc2)CC1)N1CCN(c2ccccc2)CC1 | -0.3 | -0.1 | 4.2 | 98.6* | -1.1 | 0.8
CCCN(C)C[C@@H]1Oc2ncc(-c3cccc(F)c3)cc2C(=O)N([C@H](C)CO)C[C@@H]1C | 1.5 | . | . | . | . | .
NC(=O)SCC(=O)Nc1cccc(Cl)c1 | . | 1.0 | . | 99.5* | 1.5 | 1.5
O=C1CN(c2nc(-c3ccccc3)c3cc(Cl)ccc3n2)c2ccccc2N1 | . | 13.8 | -16.6 | -3.3 | -1.4 | 0.4
COc1ccc2c3c(n(C)c2c1)[C@H](CO)N(CC1CC1)CC31CCN(S(=O)(=O)c2cn(C)cn2)CC1 | -1.2 | . | . | . | . | .
Cc1cc(NC(=O)CSc2ccccn2)no1 | . | 6.7 | 0.8 | -8.9 | 0.4 | 1.8
COc1cccc(/C=N/N2CCOCC2)c1O | 2.4 | -0.8 | -21.9 | 55.1 | 5.7 | 1.7
C[C@@H]1CN([C@@H](C)CO)S(=O)(=O)c2ccc(C#CC(C)(C)O)cc2O[C@H]1CN(C)CC1CCCC1 | 2.7 | . | . | . | . | .
Cc1ccc(C2C(C(=O)c3cc4ccccc4o3)=C(O)C(=O)N2c2cc(C)on2)cc1 (centres undefined) | -1.1 | 1.0 | -21.8 | 97.9* | -1.4 | -5.1
COc1ccc(C(CC(=O)O)NC(=O)Cc2ccccc2)cc1OC (centres undefined) | . | 1.8 | 11.1 | -0.7 | 2.0 | -1.6
COc1ccc(C(=O)n2cc(C(=O)c3cc(C)ccc3O)cn2)cc1 | . | 0.2 | 28.2 | 97.7* | -1.0 | -1.1
CCn1c(SCC(=O)N2CCc3ccccc32)nc2c(c1=O)SC(C)C2 (centres undefined) | . | 2.5 | 342.8* | 17.5 | . | .
CSC(=NC#N)N1CCN(c2cccc(Cl)c2)CC1 | . | 4.1 | . | 93.7* | 0.1 | 3.9
CC(C)CC#Cc1cnc2c(c1)C(=O)N([C@@H](C)CO)C[C@@H](C)[C@H](CN(C)Cc1cncnc1)O2 | 0.7 | . | . | . | . | .
CCNC(=O)Nc1nc2ccccc2s1 | -0.2 | -0.6 | 626.9 | -0.4 | -1.8 | -1.5
COc1ccc(CCNC(=S)Nc2cccc(C)c2)cc1 | . | -1.6 | 9.8 | -5.9 | 0.5 | -0.5
COc1ccc(NC(=O)Nc2ccc3c(c2)C(=O)N([C@H](C)CO)C[C@@H](C)[C@H](CN(C)C(=O)NC2CCCCC2)OCCCC[C@H](C)O3)cc1 | 0.0 | . | . | . | . | .
Cc1ccc(C(=O)CSC2=C(C#N)C(c3ccco3)C3=C(CCCC3=O)N2)cc1 (centres undefined) | . | 10.8 | 12.6 | 99.1* | 0.6 | -3.5
Cc1ccc(-c2cnc3c(c2)C(=O)N([C@H](C)CO)C[C@@H](C)[C@H](CN(C)C(=O)Cc2ccccc2)O3)cc1 | 0.2 | . | . | . | . | .
COc1ccc(CCN(C)CCCN2CC(c3ccccc3)CC2=O)cc1OC (centres undefined) | -2.3 | -0.8 | -14.1 | -2.7 | 1.6 | 13.7

High-throughput results from PubChem BioAssay.
